The results in this text go back to PubChem BioAssay (EPA / NIEHS).

Activity calls are given as the source filed them. Rule for the calls: active = hit-call score of the fitted dose curve at least 0.9, where 1 is the maximum; inactive = score below 0.9.

Test [1] in a line: UKN2_HCS_IMR90_neural_migration: University of Konstanz (UKN) Leist Lab Neural Crest Cell Migration Assay in human induced IMR90 Pluripotent Stem Cells (UKN2) (AID 2284204). The conditions noted are these: actives raise or lower the signal. The method, boiled down:
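Stopper-exclusion migration (cMINC), human iPSC-derived neural crest cells; N2-S + EGF/FGF; compound added 24 h post-stopper removal, 24 h exposure. Readout: calcein-AM/Hoechst 30 min, HCS fluorescence imaging; bidirectional fitting, DMSO baseline.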

Test [2] is described as follows: IUF_NPC1b_proliferation_BrdU_72hr: Leibniz Research Institute for Environmental Medicine (IUF) 72-hour Neural Progenitor Cell Bromodeoxyuridine (BrdU) Proliferation Assay (NPC1b) (AID 2284207). The method, boiled down: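 Luminescent BrdU ELISA measured DNA synthesis during the last 16 h of a 72 h exposure of primary human neural progenitor spheres grown with EGF and FGF. Signal was fitted relative to DMSO controls.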

Test [3] can be described thus: IUF_NPC1a_proliferation_area_72hr: Leibniz Research Institute for Environmental Medicine (IUF) 72-hour Neural Progenitor Cell Proliferation Area Assay (NPC1a) (AID 2284208). The procedure, abridged:
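Measured in 3D suspension: each well held one primary hNPC sphere grown with EGF and FGF at pH 7.2-7.6. Compound stayed on for 72 h, then area was imaged; spheres lacking growth factors defined reduced proliferation.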

Test [4] in a line: IUF_NPC1_viability_72hr: Viability Assessment at 72 hours in the Leibniz Research Institute for Environmental Medicine (IUF) Neural Progenitor Cell Proliferation Assay (NPC1) (AID 2284209). The method, boiled down: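 Three-day continuous exposure of human neural progenitor spheres under EGF/FGF-driven proliferation; cell viability scored by alamar blue signal versus DMSO.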
The nature of test [5]: CCTE_Mundy_HCI_Cortical_Synap_Neur_Matur_NeuriteSpotCountPerNeuriteLength: CCTE's Synaptogenesis and Neurite Maturation Assay in rat cortical cells for Neurite Spot Count per Neurite Length, Mundy Lab (AID 2284210). The procedure, abridged:
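Read-out: synaptophysin puncta counted along MAP2-stained neurites, normalised to neurite length, by automated high-content imaging. Rat cortical cells; AraC DIV 5; chemical dosing DIV 7; termination DIV 12. DMSO baseline.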

A short description of test [6]: CCTE_Mundy_HCI_Cortical_Synap_Neur_Matur_BPCount: CCTE's Synaptogenesis and Neurite Maturation Assay in rat cortical cells for Branch Point Count, Mundy Lab (AID 2284211). The procedure, abridged: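 In this multiplexed morphology assay, cortical cells from rat receive chemicals at DIV 7 and are fixed at DIV 12, then immunostained and imaged; branch points are counted, with DMSO as baseline.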

Test [7] is described as follows: CCTE_Mundy_HCI_Cortical_NOG_NeuriteCount: CCTE's Neurite Outgrowth Assay in rat cortical cells for Neurite Count, Mundy Lab (AID 2284212).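 Note: cells fixed about two days after chemical exposure began.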 The procedure, abridged: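 Rat cortical primary cells; compound added 2 h post-plating, 1/10 dilution of working solution. Anti-betaIII-tubulin/AF488 ICC; ArrayScan neurite count vs DMSO.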
A short description of test [8]: CCTE_Mundy_HCI_Cortical_NOG_NeuriteLength: CCTE's Neurite Outgrowth Assay in rat cortical cells for Neurite Length, Mundy Lab (AID 2284213). The method, boiled down:
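First, rat primary cortical cells were plated and, 2 h later, given test chemical as a 1/10 dilution. Finally, βIII-tubulin immunostaining enabled automated imaging of neurite length.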

Test [9] can be described thus: CCTE_Mundy_HCI_Cortical_Synap_Neur_Matur_NeuriteLength: CCTE's Synaptogenesis and Neurite Maturation Assay in rat cortical cells for Neurite Length, Mundy Lab (AID 2284214). The method, boiled down:
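DMSO-normalised neurite length, from high-content imaging of anti-MAP2-stained rat cortical cells fixed at DIV 12. Glia were suppressed with AraC (DIV 5) before chemical exposure from DIV 7.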

A short description of test [10]: CCTE_Mundy_HCI_Cortical_Synap_Neur_Matur_NeuriteSpotCountPerNeuron: CCTE's Synaptogenesis and Neurite Maturation Assay in rat cortical cells for Neurite Spot Count per Neuron Count, Mundy Lab (AID 2284215). The method, boiled down: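 Developing rat cortical neurons, with glia suppressed by AraC, are exposed to chemicals from DIV 7 to DIV 12. Automated fluorescence imaging of MAP2-labelled neurites and synaptophysin puncta yields a count per neuron, normalised against DMSO wells.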

Test [11] in a line: CCTE_Mundy_HCI_Cortical_Synap_Neur_Matur_SynapseCount: CCTE's Synaptogenesis and Neurite Maturation Assay in rat cortical cells for Synapse Count, Mundy Lab (AID 2284218). The method, boiled down: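 Endpoint: synapses/neuron by HCI (synaptophysin puncta on MAP2-labelled neurites, Hoechst nuclei). Rat primary cortical cells, AraC DIV 5, dosed DIV 7, fixed DIV 12; DMSO negative control.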

Test [12] is described as follows: CCTE_Mundy_HCI_Cortical_Synap_Neur_Matur_NeuriteCount: CCTE's Synaptogenesis and Neurite Maturation Assay in rat cortical cells for Neurite Count, Mundy Lab (AID 2284222).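 Note: exposure from day 7 to day 12 in vitro with readout at day 12.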 The procedure, abridged: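 In this multiplexed morphology readout, rat primary cortical neurons are fixed at DIV 12 following dosing at DIV 7 and stained for MAP2, synaptophysin and nuclei. High-content image analysis yields neurite count.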

The nature of test [13]: CCTE_Mundy_HCI_Cortical_Synap_Neur_Matur_CellBodySpotCount: CCTE's Synaptogenesis and Neurite Maturation Assay in rat cortical cells for Cell Body Spot Count, Mundy Lab (AID 2284223). The procedure, abridged: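 Chemicals were applied to AraC-treated rat primary cortical cells at DIV 7 and measured at DIV 12. Fixed cells were labelled for MAP2, synaptophysin and nuclei, and high-content imaging gave cell body synaptophysin spot counts per neuron relative to DMSO.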

Test [14] in a line: UKN2_HCS_IMR90_cell_viability: Viability Assessment in the University of Konstanz (UKN) Leist Lab Neural Crest Cell Migration Assay in human induced IMR90 Pluripotent Stem Cells (UKN2) (AID 2284233).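 Note: cells exposed to compound for 24 h after a 24 h migration phase.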 The procedure, abridged:
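Viability read as calcein-AM fluorescence by high-content imaging, Hoechst co-stain, 30 min. Human iPSC (IMR90) neural crest cells had migrated 24 h into stopper-defined gaps before 24 h chemical exposure. Fitted bidirectionally relative to DMSO.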

A short description of test [15]: CCTE_Mundy_HCI_Cortical_NOG_BPCount: CCTE's Neurite Outgrowth Assay in rat cortical cells for Branch Point Count, Mundy Lab (AID 2284237). The method, boiled down: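 Measured 50.33 h after dosing, this morphology endpoint uses rat primary cortical cultures labelled for betaIII-tubulin. Branch points are quantified by high-content imaging, with DMSO as negative control and baseline.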

The nature of test [16]: CCTE_Mundy_HCI_hNP1_Casp3_7: CCTE's Caspase-Glo 3/7 Assay in human neuroprogenitor cells for Apoptosis, Mundy Lab (AID 2284240). The method, boiled down:
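Luminescent caspase-3/7 readout, 26.5 h post-dose, in human neural progenitor cells from WA09 embryonic stem cells. Cells grew 40–44 h at 37 °C, 5% CO2 before chemical addition. Activity analysed as signal increase over DMSO baseline.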

The term AC50 denotes the concentration giving half of the maximal activity seen. As for `[Cl-].[Cl-].[NH2-].[NH2-].[Pt+4]`, the call in [1], in test [4], in test [5], in [7], in test [8] and in [9] was inactive. Besides, the compound was classed as inactive in [10], in test [11], in [12], in test [13], in [14] and in test [15]. Moreover, the outcome in [16] was inactive. In addition, the AC50 in [2] was 5.68 µM (active); in test [3] it was 34.9 µM (active); in test [6], 0.029 µM (active).
